Laboratory results taken from PubChem BioAssay (NCATS).
Results filed as inconclusive are left out. Activity calls are given as the source filed them. Calls come from the whole dose curve; as a rule, active = well fitted curve in the direction sought with a large enough effect; inconclusive = small, poorly fitted or top-dose-only effect, or another doubt; inactive = no such curve, though single readings can be large; an effect the other way counts as inactive or inconclusive.

Tests used:
[1] = tested on: NIH3T3; assay: Cytotoxic Profiling of Annotated Libraries Using Quantitative High-Throughput Screening (AID 1296008); conditions: Five cell lines viability, CellTiter-Glo ATP luminescence, 48-72 h; max response: hits give low values; note: nearly all actives have a fitted effect of over 60% in size
Summary of the method: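 Cytotoxicity was measured as CellTiter-Glo ATP luminescence, read after 10 min at room temperature. Compound treatment of the cells lasted 48 or 72 hr at 37 degrees Celsius in a qHTS format.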

[2] = tested on: HACAT; assay: qHTS assay to identify novel small-molecules to repurpose for Merkel cell carcinoma treatment (AID 1296009); conditions: MCC and control cell lines, CellTiter-Glo viability, 72 h; at 44.8 µM (top of the series) unless noted; note: nearly all actives have a fitted effect of over 60% in size
Summary of the method: (§1)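 72 hr, 37 degree celsius; NPC 8-pt / MIPE 11-pt dose response; compound pinned in DMSO; CellTiter-Glo, 10 min RT, luminescence; normalized to no-cell and DMSO controls.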

[3] = tested on: MCC-13; assay: as above; conditions: MCC and control cell lines, CellTiter-Glo viability, 72 h; series mostly up to 46 µM
Summary of the method: as §1

[4] = tested on: MKL-1; assay: as above; conditions: MCC and control cell lines, CellTiter-Glo viability, 72 h; series mostly up to 46 µM
Summary of the method: as §1

[5] = tested on: MKL-2; assay: as above; conditions: MCC and control cell lines, CellTiter-Glo viability, 72 h; series mostly up to 46 µM
Summary of the method: as §1

[6] = tested on: UISO; assay: as above; conditions: MCC and control cell lines, CellTiter-Glo viability, 72 h; series mostly up to 46 µM
Summary of the method: as §1

[7] = tested on: WaGa; assay: as above; conditions: MCC and control cell lines, CellTiter-Glo viability, 72 h; series mostly up to 46 µM
Summary of the method: as §1

[8] = tested on: C33A; assay: Primary qHTS to identify gynecologic anti-cancer compounds using libraries of approved drugs and bioactive compounds (AID 1345084); conditions: Gynecologic cancer cell panel viability, ATPlite luminescence, 48 h; series mostly up to 57.5 µM; note: nearly all actives have a fitted effect of over 55% in size
Summary of the method: (§2)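 48 h compound exposure at 37 C, 5% CO2; five-point qHTS. ATPlite luminescence readout of cell ATP.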

[9] = tested on: CASKI; assay: as above; conditions: Gynecologic cancer cell panel viability, ATPlite luminescence, 48 h; series mostly up to 57.5 µM
Summary of the method: as §2

[10] = tested on: Es-2; assay: as above; conditions: Gynecologic cancer cell panel viability, ATPlite luminescence, 48 h; series mostly up to 57.5 µM
Summary of the method: as §2

[11] = tested on: HeLa; assay: as above; conditions: Gynecologic cancer cell panel viability, ATPlite luminescence, 48 h; series mostly up to 57.5 µM
Summary of the method: as §2

[12] = tested on: Hek293T; assay: as above; conditions: Gynecologic cancer cell panel viability, ATPlite luminescence, 48 h, control line for the selectivity index; series mostly up to 57.5 µM
Summary of the method: as §2

[13] = tested on: JEG-3; assay: as above; conditions: Gynecologic cancer cell panel viability, ATPlite luminescence, 48 h; series mostly up to 57.5 µM
Summary of the method: as §2

[14] = tested on: OV90; assay: as above; conditions: Gynecologic cancer cell panel viability, ATPlite luminescence, 48 h; series mostly up to 57.5 µM
Summary of the method: as §2

[15] = tested on: PA-1; assay: as above; conditions: Gynecologic cancer cell panel viability, ATPlite luminescence, 48 h; series mostly up to 57.5 µM
Summary of the method: as §2

[16] = tested on: SKOV3; assay: as above; conditions: Gynecologic cancer cell panel viability, ATPlite luminescence, 48 h; series mostly up to 57.5 µM
Summary of the method: as §2

[17] = tested on: NIH3T3; assay: qHTS assay to identify novel small-molecules to repurpose for Merkel cell carcinoma treatment (AID 1296009); conditions: MCC and control cell lines, CellTiter-Glo viability, 72 h; at 44.8 µM (top of the series) unless noted; note: nearly all actives have a fitted effect of over 60% in size
Summary of the method: as §1

[18] = tested on: HEK293T; assay: as above; conditions: MCC and control cell lines, CellTiter-Glo viability, 72 h; at 44.8 µM (top of the series) unless noted
Summary of the method: as §1

[19] = tested on: MCC-26; assay: as above; conditions: MCC and control cell lines, CellTiter-Glo viability, 72 h; series mostly up to 46 µM
Summary of the method: as §1

[20] = tested on: CAOV3; assay: Primary qHTS to identify gynecologic anti-cancer compounds using libraries of approved drugs and bioactive compounds (AID 1345084); conditions: Gynecologic cancer cell panel viability, ATPlite luminescence, 48 h; series mostly up to 57.5 µM; note: nearly all actives have a fitted effect of over 55% in size
Summary of the method: as §2
% is set by controls: 0 for no effect and ±100 for the full control effect.

Cc1c(N)c(=O)n(-c2ccccc2)n1C
inactive: max response [1] -4.09% | outcome [2] | Potency [3] | Potency [4] | Potency [5] | Potency [6] | Potency [7] | Potency [8] | Potency [9] | Potency [10] | Potency [11] | Potency [12] | Potency [13] | Potency [14] | Potency [15] | Potency [16]

Nc1ccc(O)c(C(=O)O)c1
inactive: outcome [1] | outcome [2] | Potency [3] | Potency [4] | Potency [5] | outcome [17] | Potency [6] | Potency [7] | Potency [8] | Potency [9] | Potency [10] | Potency [11] | Potency [12] | Potency [13] | Potency [14] | Potency [15] | Potency [16]

N=C(N)N
inactive: outcome [1] | outcome [2] | outcome [18] | Potency [3] | Potency [4] | Potency [5] | outcome [17] | Potency [6] | Potency [7] | Potency [8] | Potency [9] | Potency [10] | Potency [11] | Potency [12] | Potency [13] | Potency [14] | Potency [16]

COc1cc(/C=C/C(=O)N2CCN(CC(=O)N3CCCC3)CC2)cc(OC)c1OC
inactive: outcome [1] | outcome [2] | outcome [17] | Potency [8] | Potency [9] | Potency [10] | Potency [11] | Potency [12] | Potency [13] | Potency [14] | Potency [15]

COc1cc2c3cc1Oc1cc(ccc1O)C[C@@H]1c4c(cc(OC)c(O)c4Oc4ccc(cc4)C[C@@H]3N(C)CC2)CC[N+]1(C)C
inactive: max response [1] 4.48% | outcome [18] | Potency [3] | Potency [19] | Potency [4] | Potency [5] | Potency [6] | Potency [7] | Potency [8] | Potency [20] | Potency [9] | Potency [10] | Potency [11] | Potency [12] | Potency [13] | Potency [14] | Potency [15] | Potency [16]

C[N+]1(C)[C@@H]2CC(OC(=O)[C@H](CO)c3ccccc3)C[C@H]1[C@@H]1O[C@@H]12 (some centres not stated)
inactive: max response [1] 4.27% | outcome [2] | outcome [18] | Potency [3] | Potency [4] | Potency [5] | Potency [6] | Potency [7] | Potency [8] | Potency [9] | Potency [10] | Potency [11] | Potency [12] | Potency [13] | Potency [14] | Potency [15] | Potency [16]

CCCCCCCC/C=C/C(=O)O
inactive: max response [1] 2.83% | outcome [2] | Potency [3] | Potency [4] | Potency [5] | Potency [6] | Potency [7] | Potency [8] | Potency [9] | Potency [10] | Potency [11] | Potency [12] | Potency [13] | Potency [14] | Potency [15] | Potency [16]

CN1[C@@H]2CC[C@H]1CC(OC(c1ccccc1)c1ccccc1)C2 (some centres not stated)
inactive: max response [1] -0.104% | outcome [2] | Potency [8] | Potency [9] | Potency [10] | Potency [11] | Potency [12] | Potency [13] | Potency [15] | Potency [16]

CC(N)C(=O)OC(C)(C)Cc1ccc(Cl)cc1 (configuration not stated)
inactive: max response [1] -1.5% | outcome [2] | Potency [3] | Potency [4] | Potency [5] | Potency [6] | Potency [7] | Potency [8] | Potency [20] | Potency [9] | Potency [10] | Potency [11] | Potency [13] | Potency [14] | Potency [15] | Potency [16]

CO[C@@]1(NC(=O)Cc2cccs2)C(=O)N2C(C(=O)O)=C(COC(N)=O)CS[C@@H]21
inactive: outcome [1] | outcome [2] | outcome [18] | Potency [3] | Potency [19] | Potency [4] | Potency [5] | outcome [17] | Potency [6] | Potency [7] | Potency [8] | Potency [20] | Potency [9] | Potency [10] | Potency [11] | Potency [12] | Potency [13] | Potency [14] | Potency [15] | Potency [16]

NS(=O)(=O)c1ccc(-n2nc(C(F)(F)F)cc2-c2ccc(Cl)cc2)cc1
inactive: max response [1] -15.5% | outcome [2] | Potency [8] | Potency [9] | Potency [10] | Potency [11] | Potency [12] | Potency [13] | Potency [14] | Potency [15] | Potency [16]

CC(C)OC(=O)c1cc(C(=O)OC(C)C)cc([N+](=O)[O-])c1
inactive: max response [1] -2.82% | outcome [2] inactive [at 92 µM] | Potency [3] | Potency [19] | Potency [4] | Potency [5] | Potency [6] | Potency [7] | Potency [8] | Potency [20] | Potency [9] | Potency [10] | Potency [11] | Potency [12] | Potency [13] | Potency [14] | Potency [15]

C#CC1(O)CC[C@H]2[C@@H]3CCC4=CCCC[C@@H]4[C@H]3CC[C@@]21C (some centres not stated)
inactive: max response [1] -0.384% | outcome [2] | outcome [18] | Potency [19] | Potency [8] | Potency [20] | Potency [9] | Potency [10] | Potency [11] | Potency [12] | Potency [13] | Potency [14]

c1ccc(CCNc2nc(-c3ccccc3)cs2)cc1
inactive: max response [1] -13.6% | outcome [2] | Potency [3] | Potency [4] | Potency [7] | Potency [8] | Potency [20] | Potency [9] | Potency [10] | Potency [11] | Potency [12] | Potency [13] | Potency [15] | Potency [16]

NCCO
inactive: max response [1] -0.614% | outcome [2] inactive [at 92 µM] | Potency [3] | Potency [4] | Potency [5] | Potency [6] | Potency [7] | Potency [8] | Potency [9] | Potency [10] | Potency [11] | Potency [12] | Potency [13] | Potency [14] | Potency [15]
